Measurements taken from PubChem BioAssay (NCI).
About 83,000 compounds went through this panel and 20% of them were active in at least one assay; those are over-represented in the sample as a whole.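 Step 1: grow cells in 96-well plates. Step 2: add test compound at a single concentration. Step 3: incubate 48 h. Step 4: record percent growth.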 Active and inactive are the calls of the source. Rule for the calls: active = growth percent below 10; inactive = the rest.

Assays:
Experiment in all cases: NCI-60 one-dose screen, 48 h (100 = growth as untreated, 0 = no growth, -100 = all killed)
Conditions in all cases: 10 µM unless noted
T-47D breast = test system: T-47D breast
BT-549 breast = test system: BT-549 breast
MDA-MB-435 melanoma = test system: MDA-MB-435 melanoma
SW-620 colon = test system: SW-620 colon
MCF7 breast = test system: MCF7 breast
HCT-116 colon = test system: HCT-116 colon
HCC-2998 colon = test system: HCC-2998 colon
KM12 colon = test system: KM12 colon

Measured: growth

Cc1ccccc1/C=C/c1nn2c(-c3ccoc3C)nnc2s1
inactive: T-47D breast 90.5% | BT-549 breast 111% | MDA-MB-435 melanoma 96.3% | SW-620 colon 104% | MCF7 breast 83.9% | HCT-116 colon 106% | HCC-2998 colon 108% | KM12 colon 105%

CCN1C(=O)N(CC)C2SC(N/N=C/c3ccccc3)=NC21 (configuration not stated)
active: BT-549 breast -19.9% | MDA-MB-435 melanoma -10.2%
inactive: T-47D breast 64.8% | SW-620 colon 22.5% | MCF7 breast 18.6% | HCT-116 colon 14.2% | HCC-2998 colon 12.7% | KM12 colon 13.3%

C/C(Cc1ccc(Cl)cc1)=C(/c1ccccc1)c1ccc(OCCN)cc1
inactive: T-47D breast 101% | BT-549 breast 95.3% | MDA-MB-435 melanoma 95.1% | SW-620 colon 102% | MCF7 breast 99.9% | HCT-116 colon 102% | HCC-2998 colon 99% | KM12 colon 103%

CS(=O)(=O)c1ccc(-c2nn(-c3ccccc3)cc2/C=N/NC(=O)c2ccncc2)cc1
inactive: T-47D breast 90.8% | BT-549 breast 97.1% | MDA-MB-435 melanoma 85.4% | SW-620 colon 102% | MCF7 breast 93.8% | HCT-116 colon 107% | HCC-2998 colon 102% | KM12 colon 90.7%

CCNC(=NCCCN(C)C)N/C(N)=N/c1nc2ccccc2s1
inactive: T-47D breast 94.7% | BT-549 breast 97.1% | MDA-MB-435 melanoma 93.8% | SW-620 colon 103% | MCF7 breast 82.8% | HCT-116 colon 76.4% | HCC-2998 colon 98.1% | KM12 colon 93.9%

COc1cc(-c2nc(SCc3ccc(C)cc3)[nH]c(=O)c2C#N)ccc1OCc1ccccc1
inactive: T-47D breast 109% | BT-549 breast 156% | MDA-MB-435 melanoma 98.2% | SW-620 colon 107% | MCF7 breast 94.5% | HCT-116 colon 112% | HCC-2998 colon 117% | KM12 colon 102%

C=CCn1c(SCC(=O)Nc2cccc(C(=O)/C=C/c3ccccc3Cl)c2)nc2ccccc2c1=O
active: HCT-116 colon -86.9%
inactive: T-47D breast 74.5% | BT-549 breast 99.7% | MDA-MB-435 melanoma 89.1% | SW-620 colon 67.2% | MCF7 breast 24.4% | HCC-2998 colon 100% | KM12 colon 80.2%

CC1=CC(=O)CC(C)(C)[C@@]1(O)/C=C/C(C)=C\C(=O)O
active: T-47D breast -22.7% | BT-549 breast -22.4% | MDA-MB-435 melanoma -70.7% | SW-620 colon 0.826% | MCF7 breast -14.6% | HCT-116 colon -34% | HCC-2998 colon -52.1% | KM12 colon 3.82%

O=C1Nc2ccc(Cl)cc2/C1=C/c1ccc(OCc2ccc(Br)cc2F)cc1
inactive: T-47D breast 106% | BT-549 breast 129% | MDA-MB-435 melanoma 104% | SW-620 colon 97.8% | MCF7 breast 87.5% | HCT-116 colon 96.7% | HCC-2998 colon 112% | KM12 colon 101%

O=c1cc(-c2ccccc2)nc2sc(-c3c[nH]c4ccc(Br)cc34)nn12
inactive: T-47D breast 75.2% | BT-549 breast 108% | MDA-MB-435 melanoma 101% | SW-620 colon 105% | MCF7 breast 67.9% | HCT-116 colon 103% | HCC-2998 colon 109% | KM12 colon 103%

CCOC(=O)/C=c1\sc2n(c1=O)C1C(NN=2)N(CC)C(=O)N1CC (configuration not stated)
inactive: T-47D breast 84% | BT-549 breast 57.7% | SW-620 colon 31.7% | MCF7 breast 11% | HCT-116 colon 28.8% | HCC-2998 colon 77.1% | KM12 colon 36%
active: MDA-MB-435 melanoma -17.8%

Cc1cc(O)c2c(c1)C(=O)C(c1c(C)cc3c(c1O)C(=O)C=CC3=O)=CC2=O
inactive: T-47D breast 21.9% | BT-549 breast 113% | MDA-MB-435 melanoma 96.5% | MCF7 breast 49.9% | HCT-116 colon 72.8% | HCC-2998 colon 112% | KM12 colon 109%
active: SW-620 colon 8.08%

CCN1C/C(=N\S(=O)(=O)c2ccccc2)N(CC)C1=S
inactive: T-47D breast 102% | BT-549 breast 97.3% | MDA-MB-435 melanoma 101% | SW-620 colon 107% | MCF7 breast 97.3% | HCT-116 colon 91.5% | HCC-2998 colon 98.4% | KM12 colon 103%

CS(=O)c1nccc(-c2c(-c3ccc(F)c(OCCc4ccccc4)c3)nc3sccn23)n1 (configuration not stated)
active: MCF7 breast -1.77%
inactive: T-47D breast 15.2% | BT-549 breast 120% | MDA-MB-435 melanoma 111% | SW-620 colon 80.5% | HCT-116 colon 63.2% | HCC-2998 colon 58.6% | KM12 colon 89.2%

CN1C(=O)N(C)C2C1NN=c1s/c(=C\c3ccccn3)c(=O)n12 (configuration not stated)
inactive: T-47D breast 108% | BT-549 breast 99.2% | MDA-MB-435 melanoma 88.5% | SW-620 colon 99.3% | MCF7 breast 91.9% | HCT-116 colon 108% | HCC-2998 colon 104% | KM12 colon 91.6%

Brc1cccc(/C=N/Nc2nc(N/N=C/c3cccc(Br)c3)nc(N3CCOCC3)n2)c1
inactive: T-47D breast 56.4% | BT-549 breast 52.7% | MDA-MB-435 melanoma 33.4% | SW-620 colon 24.7% | MCF7 breast 22.1% | HCT-116 colon 21.2% | HCC-2998 colon 31.5% | KM12 colon 30.3%

Cc1cc(C(=O)Nc2ccc(SC#N)cc2)c(C)o1
inactive: T-47D breast 84.1% | BT-549 breast 75.4% | MDA-MB-435 melanoma 103% | SW-620 colon 104% | MCF7 breast 88.1% | HCT-116 colon 96.1% | HCC-2998 colon 107% | KM12 colon 89%

CS(=O)(=O)c1nccc(-c2c(-c3ccc(F)c(OCc4ccc(F)cc4)c3)nc3sccn23)n1
inactive: BT-549 breast 69.8% | MDA-MB-435 melanoma 97.3% | SW-620 colon 88.2% | HCT-116 colon 90.2% | KM12 colon 41.5%
active: T-47D breast -18.7% | MCF7 breast -6.26% | HCC-2998 colon -63.6%

CN1CCN(c2ccc(C(=O)/C=C/c3ccc(Cl)c(C(F)(F)F)c3)cc2)CC1
active: SW-620 colon 1.29% | MCF7 breast 7.85%
inactive: T-47D breast 29.6% | BT-549 breast 109% | MDA-MB-435 melanoma 13.7% | HCT-116 colon 16.1% | HCC-2998 colon 33.7% | KM12 colon 27.3%

COC[C@]12CC[C@@H](C)[C@H](C)[C@H]1C1=CC[C@@H]3[C@@]4(C)CCCNC(C)(C)[C@@H]4CC[C@@]3(C)[C@]1(C)CC2
inactive: T-47D breast 39.8% | BT-549 breast 66.1% | HCC-2998 colon 20.1% | KM12 colon 19.3%
active: MDA-MB-435 melanoma 9.61% | SW-620 colon -42.1% | MCF7 breast -33.2% | HCT-116 colon 5.39%

COc1cc2c3c(n(CCCNC4CCCCC4)c(=O)c2cc1OC)-c1cc2c(cc1C3=O)OCO2
inactive: T-47D breast 91.5% | BT-549 breast 78.2% | MDA-MB-435 melanoma 102% | HCC-2998 colon 73.3% | KM12 colon 57.4%
active: SW-620 colon -76.8% | MCF7 breast -78.1% | HCT-116 colon -72.3%

CC(=O)c1sc(Nc2cccc(Nc3nc(C)c(C)s3)c2)nc1C
inactive: T-47D breast 13.3% | BT-549 breast 46.2% | MDA-MB-435 melanoma 59.1% | SW-620 colon 62.5% | MCF7 breast 61.7% | HCT-116 colon 44.2% | HCC-2998 colon 80.1% | KM12 colon 60.2%

CCCCCCCCCC[C@@H](C)[C@@H]1CC(=O)N[C@H]([C@@H](C)O)C(=O)N[C@@H](C)C(=O)N[C@H](C)C(=O)N[C@@H](CCC(N)=O)C(=O)N[C@H](Cc2ccc(O)cc2)C(=O)N[C@@H](C(C)CC)C(=O)O1 (some centres not stated)
inactive: T-47D breast 28% | BT-549 breast 72.1% | MDA-MB-435 melanoma 75.3% | SW-620 colon 81.9% | MCF7 breast 38.9% | HCT-116 colon 64.6% | HCC-2998 colon 68.3% | KM12 colon 81.4%

IP(CCCCCCCCCCSc1n(Cc2ccc3ccccc3c2)c(-c2ccccc2)c(-c2ccccc2)[n+]1Cc1ccc2ccccc2c1)(c1ccccc1)(c1ccccc1)c1ccccc1
active: T-47D breast -57.4% | BT-549 breast -71.4% | MDA-MB-435 melanoma -81.7% | SW-620 colon -77.8% | MCF7 breast -54.2% | HCT-116 colon -60.9% | HCC-2998 colon -86.8% | KM12 colon -83.3%

O=C(Cn1cc(CN2C(=O)c3ccc([N+](=O)[O-])cc3C2=O)nn1)Nc1ccc(F)cc1Cl
inactive: T-47D breast 95.4% | BT-549 breast 92.4% | MDA-MB-435 melanoma 101% | SW-620 colon 99.6% | MCF7 breast 93.3% | HCT-116 colon 102% | HCC-2998 colon 100% | KM12 colon 105%

CC(C)Sc1nc(NC2CC2)c(C#N)c(-c2ccccc2)n1
inactive: T-47D breast 83.5% | BT-549 breast 105% | MDA-MB-435 melanoma 88.1% | SW-620 colon 82.6% | MCF7 breast 73.7% | HCT-116 colon 53.2% | HCC-2998 colon 89.9% | KM12 colon 97.5%

CC(C)(C)n1nnnc1C(Nc1nccs1)c1cc2cccc3ccc4cccc1c4c32 (configuration not stated)
inactive: T-47D breast 73.6% | BT-549 breast 100% | MDA-MB-435 melanoma 96.2% | SW-620 colon 98.8% | MCF7 breast 76.3% | HCT-116 colon 91.7% | HCC-2998 colon 113% | KM12 colon 101%

COc1cc(/C=N/n2cnc3oc(-c4ccccc4)cc3c2=N)cc(CN2CCCC2)c1O
active: SW-620 colon -59.4% | MCF7 breast -79.3% | HCT-116 colon -77.8%
inactive: T-47D breast 93.3% | BT-549 breast 129% | MDA-MB-435 melanoma 96.6% | HCC-2998 colon 98.5% | KM12 colon 11.2%

COc1cc(C2CC(c3ccc(Nc4nc(NCCO)nc(Nc5ccc(Cl)cc5)n4)cc3)=Nc3c(N)nc(N)nc3N2)cc(OC)c1OC (configuration not stated)
inactive: T-47D breast 54.5% | BT-549 breast 52.1% | MDA-MB-435 melanoma 74.6% | SW-620 colon 51.6% | MCF7 breast 42.7% | HCT-116 colon 23.6% | HCC-2998 colon 94.5% | KM12 colon 61.9%
